# Only some compounds are listed: those with a hit (about 3.8% of all), similar ones and a draw of the others.
# p-CIP stab down: lowers stability of the mouse p/CIP coactivator protein | decrease of EGFP signal, % at 10 µM | 290,000 compounds, 0.01% hits | F442A p/CIP-EGFP cells, EGFP fluorescence, 16 h;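 active = EGFP signal decrease of at least 30% at 10 µM or well 3 SD below plate mean, unless failing retest; inactive = the rest, including hits failing retest or dose response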
# NALP1 inh: inhibitors of NALP1 inflammasome in yeast; S. cerevisiae NALP1/ASC/caspase-1 growth, X-gal OD620, 72 h; 280,000 compounds, 0.61% hits; inhibition, % at 10 µM; in the data active = inhibition mostly above about 24%, no sharp cut-off; inactive = mostly below about 32%
# HSF1 activator: increases HSF-1 driven luciferase reporter signal. NIH3T3-HGL HSF-1 luciferase reporter, MG132, 8 h; 100% = twice DMSO control signal. activation, % at 9 µM. 300,000 compounds, 1.7% hits. AID 504408;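 active = mean replicate activation of at least 50% with a set share of replicates each reaching 50%; inconclusive = only one of those two conditions met; inactive = mean below 50% and too few replicates reaching it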;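 note: 0% = median of the neutral control wells and 100% = twice that signal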
# Hsp70 activator: Hsp70 transcriptional activation, primary screen | HeLa Hsp70 promoter luciferase reporter, luminescence; scaled: vehicle 0, proteasome-inhibitor control 100% | activation, % at 10 µM | 200,000 compounds, 0.04% hits | AID 1203;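 active = activation above the mean across all tested compounds plus 3 SD, cutoff set per campaign, cut at about 5.5% in these data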;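 note: 100% = MG132 at 30 µM as the positive control and 0% = DMSO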
# HSF1 inh: HSF1 inhibition | NIH3T3-HGL HSE-luciferase, MG132-induced, luminescence 8 h; hits give low values | activity change, negative = inhibition, % at 7.5 µM (by protocol) | 300,000 compounds, 0.77% hits | AID 2098;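 active = more than half of replicate wells show activity change below -50%, luminescence cut by over half; inconclusive = some wells, but at most half, below -50%; inactive = no replicate well below -50%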;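 note: luciferase reports HSF-1 transcriptional activity via heat shock element; 0% = median of DMSO wells and -100% = zero luminescence signal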
# HSP90 inh: HSP90 refolding inhibition in rabbit reticulocyte lysate | inhibition, % at 5.6 µM | AID 1789 | luciferase refolding luminescence, 3 h | 290,000 compounds, 0.91% hits;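 active = inhibition above the screen-wide mean plus 3 SD, computed separately per campaign, cut at about 16% in these data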;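 note: 0% = DMSO wells and 100% = 60 µM geldanamycin wells; inhibitors lower the luminescence because luciferase stays unfolded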
# Hsp70 act DR: dose-dependent Hsp70 transcriptional activation. shares compounds with Hsp70 activator. HeLa hsp70.1pr-luc reporter, luciferase luminescence. calls only at 99 µM. 70 compounds, 10% hits. AID 1252;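 active = over 50% activation at some tested dose; inactive = under 50% activation at every tested dose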
# * marks the source's active call; other numbers are inactive results; i = inactive; ? = inconclusive; . = no result given; + = active, no number.
SMILES,p-CIP stab down,NALP1 inh,HSF1 activator,Hsp70 activator,HSF1 inh,HSP90 inh,Hsp70 act DR
CCN(CC)S(=O)(=O)c1ccc2c(c1)N(CC(=O)NCC1CCCO1)C(=O)CO2 (configuration not stated),0,18,-8,.,-6,5,.
Cc1cccc(-c2noc(CCCC(=O)N3CCOCC3)n2)c1,-3,4,15,15*,3,2,i
CCCc1nc(SCC(=O)Nc2cc(Cl)ccc2OC)c2c(=O)n(C)c(=O)n(C)c2n1,1,.,-70,0,-63*,2,.
O=C(Nc1ccc(N2CCCC2)c(Cl)c1)c1ccc([N+](=O)[O-])o1,-18,8,.,20*,.,3,i
C=CCNC(=O)C1CC(=O)N(c2ccc(OCC(=O)Nc3ccc(Cl)cc3)cc2)C1 (configuration not stated),-9,1,3,.,-1,0,.
COCc1cc(C)nc(SCC(=O)Nc2ccccc2N2CCOCC2)c1C#N,3,2,65*,.,25,2,.
CC(Sc1nc(-c2ccccc2)cc(C(F)(F)F)n1)C(=O)Nc1sc2c(c1C#N)CCC2 (configuration not stated),-5,3,57*,-1,17,-1,.
Cc1cc(C(=O)Cn2ncc(Cl)c(Cl)c2=O)c(C)n1CC(F)(F)F,-6,32,-6,16*,-5,9,i
Cc1ccc(NC(=O)Nc2nnc(-c3ccccc3)o2)cc1,1,12,21,0,14,-3,.
C/C(=N\NC(=O)c1csc(C)c1C)c1ccc(C)s1,-5,29,-14,0,3,-4,.
C=CCn1c2ccccc2c2n[nH]c(=S)nc21,-14,9,-17,.,-3,-3,.
Cc1ccc(N=c2c([N+](=O)[O-])nn(-c3ccc4c(c3)OCCO4)n2O)c(Cl)c1,-7,-5,-69,0,-63*,17*,.
COc1ccccc1NC(=O)c1cnc(SCC(=O)NCC2CCCO2)n(C)c1=O (configuration not stated),.,.,171*,.,164,.,.
CCOC(=O)N/N=C/c1ccccc1F,-3,0,40,0,15,-1,.
CS(=O)(=O)N1CCN(c2ccc(NC(=O)c3ccc([N+](=O)[O-])o3)cc2)CC1,-15,-5,.,8.1*,.,-1,i
O=C(NCCCSc1ccccc1)c1cc(Br)ccc1O,0,2,-6,.,-7,-4,.
COc1cccc(Nc2nc(C)cc(C)c2C(N)=O)c1,1,-10,7,.,0,0,.
Cc1ccc(C(=O)c2c(C)oc3c2C(=O)C(=O)c2ccccc2-3)cc1,-11,-4,14,0,16,8,.
Cc1ccc(NC(=S)NC(NC(=O)c2ccccc2)C(Cl)(Cl)Cl)c(C)c1 (configuration not stated),-5,13,18,7.0*,3,7,i
O=C(c1ccc(OC2CCN(C/C=C/c3ccc(F)cc3)CC2)cc1)N1CCCC1,12,24,-2,.,-5,-3,.
CN(C)/C=C1/NC(=S)NC1=O,-3,-16,2,6.1*,3,2,i
COc1ccc(NC(=O)/C(Cl)=C(/Cl)S(=O)Cc2ccccc2Cl)cn1 (configuration not stated),29,8,.,37*,.,10,i
CC(=O)c1sc(NCc2ccc(C)cc2)nc1C,-2,12,65*,.,49,-1,.
CC(C)c1nc(SCc2c(F)cccc2Cl)c2c(=O)n(C)c(=O)n(C)c2n1,-7,.,-73,0,-67*,0,.
O=C1C=CC(O)(c2cc(=O)c3c(O)cc(O)cc3o2)C=C1,-28,35,-93,25*,-91*,10,+
CCOc1ccccc1NC(=O)CSc1nnc(CNC(=O)c2cc(OC)c(OC)c(OC)c2)o1,-10,-4,2,.,-2,-4,.
Cc1ccc(C)c(NC(=S)Nc2cccc3cnccc23)c1,-21,-19,28,0,12,4,.

# Assay outcomes deposited in PubChem BioAssay by several laboratories.
